esBAF inh = blocks esBAF chromatin remodeling in mouse ES cells; reporter increase, % at 12.5 µM; actives 2% (n = 350,000); Bmi1-luciferase knock-in reporter, 24 h; 100% = twice the neutral-well signal; in the data active = activation above about 40%; inconclusive = no clear call, values can overlap the other calls;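 also: 0% = median of the plate's neutral control wells and 100% = double that signal; a rise in the Bmi1 reporter signal indicates esBAF inhibition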
Wnt bcat act = Wnt/beta-catenin pathway activation | actives 1.2% (n = 300,000) | AID 743398 | activation, % at 9.35 µM | Wnt/beta-catenin reporter cell assay, activator, plate reader; in the data active = activation above about 30%, passing the limit was not always enough; inconclusive = no clear call, values can overlap the other calls;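 also: 0% = neutral control wells and 100% = positive control wells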
HSF-1 act = increases HSF-1 driven luciferase reporter signal; NIH3T3-HGL HSF-1 luciferase reporter, MG132, 8 h; 100% = twice DMSO control signal; activation, % at 9 µM; actives 1.7% (n = 300,000); AID 504408;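 active = mean replicate activation of at least 50% with a set share of replicates each reaching 50%; inconclusive = only one of those two conditions met; inactive = mean below 50% and too few replicates reaching it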;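 also: 0% = median of the neutral control wells and 100% = twice that signal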
HSF1 inhib = HSF1 inhibition; NIH3T3-HGL HSE-luciferase, MG132-induced, luminescence 8 h; hits give low values; activity change, negative = inhibition, % at 7.5 µM (by protocol); actives 0.77% (n = 300,000);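 active = more than half of replicate wells show activity change below -50%, luminescence cut by over half; inconclusive = some wells, but at most half, below -50%; inactive = no replicate well below -50%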;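 also: luciferase reports HSF-1 transcriptional activity via heat shock element; 0% = median of DMSO wells and -100% = zero luminescence signal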
MITF TRPM1 HTS = MITF TRPM1 promoter activation in melanoma cells; activation, % at 12.5 µM; actives 0.75% (n = 300,000); SK-MEL-5 TRPM1-promoter luciferase, 24 h; % of positive control, neutral wells = 0;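 active = mean activation of at least 80% with every replicate also reaching 80%; inconclusive = mean reaches 80% but some replicate falls short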;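 also: 0% = neutral control wells and 100% = parthenolide positive control wells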
* marks the source's active call; other numbers are inactive results; ? = inconclusive; · = not tested or not shown; ! = not confirmed by another sample. Only some compounds are listed: those with a hit (about 3.9% of all), similar ones and a draw of the others.

SMILES | esBAF inh | Wnt bcat act | HSF-1 act | HSF1 inhib | MITF TRPM1 HTS
C[C@@H]1CN([C@@H](C)CO)C(=O)c2cc(C#CCN(C)C)cnc2O[C@H]1CN(C)Cc1ccccc1F | 3 | · | · | · | ·
COc1ccc(C(=O)Nc2ccccn2)cc1 | -5 | · | -3 | -5 | -1
CC(C)c1ccc(NC(=O)c2csnn2)cc1 | -12 | 20 | 19 | 11 | 84*
CCOC(=O)N1CCC(NC(=O)c2ccc3c(c2)sc2nc(-c4ccc(OC)cc4)cn23)CC1 | · | · | 5 | 4 | ·
O=S(=O)(NC1c2cccc3cccc(c23)C1N1CCNCC1)c1ccc(Cl)cc1 (stereo unspecified) | · | 10 | 61* | 26 | -19
CC(=O)Cn1cnc2sc(-c3ccccc3)cc2c1=O | · | 37* | 8 | 17 | 88*
C[C@H](CO)N1C[C@H](C)[C@@H](CN(C)S(=O)(=O)c2cn(C)cn2)Oc2c(NC(=O)Nc3ccc4c(c3)OCO4)cccc2C1=O | 50*! | 2 | · | · | 6
CSCC(=O)Nc1nc(-c2ccc3c(c2)OCCO3)cs1 | · | 13 | 40 | 8 | 44
Cc1ccccc1NC(=O)c1cnn(-c2ccccc2)c1C | 75* | ? | -6 | -2 | 64
C/C(=C\C(=O)Nc1cscc1C)C(=O)O | · | 4 | 74* | 30 | ·
CC(C)(C)NC(=O)C(c1ccc(F)cc1)N(Cc1ccco1)C(=O)c1csnn1 (stereo unspecified) | -1 | -7 | 35 | 12 | -7
O=C(C1CCCCC1)N1C[C@H]2[C@@H](c3ccccc31)[C@@H](CO)N2C(=O)c1ccccc1F | 3 | · | · | · | ·
Cc1cc(Sc2nnc(/N=C/N(C)C)s2)c2ccccc2n1 | · | 1 | · | · | ·
Clc1ccccc1OCCn1nnc2ccccc21 | 63* | 19 | 34 | 25 | 81*
C/C(=N\NC(=O)c1ccco1)c1ccc(NC(=O)C(F)(F)F)cc1 | 27 | 1 | 23 | 16 | 16
O=C(NCC1CC1)[C@H]1[C@H](CO)[C@H]2Cn3c(cccc3=O)[C@@H]1N2CCc1ccccc1 | 4 | · | · | · | ·
Cc1nc2cc(NC(=O)N3CCC(c4ccccc4)C3)ccc2n1C (stereo unspecified) | 54* | 6 | 11 | 10 | 41
CN(C(=O)Nc1ccccc1)C1CCCCC1 | 34 | 6 | -12 | 7 | 29
CCNCc1ccccc1OCc1ccccc1 | · | 0 | -12 | 0 | 5
Cc1cc(C(=O)CN2C(=O)NC3(CCCCC3)C2=O)c(C)n1Cc1ccco1 | · | 73* | 89* | 44 | ?
C[C@@H]1CN([C@H](C)CO)C(=O)Cc2cc(N(C)C)ccc2O[C@@H]1CN(C)C(=O)Nc1ccc(F)cc1 | 1 | · | · | · | ·
COCCn1c(SCC(=O)c2cc(C)n(C)c2C)nc2ccccc2c1=O | · | 12 | -77 | -72* | 28
Cc1[nH]n(-c2ccccc2)c(=O)c1C(C[N+](=O)[O-])c1ccc(Cl)cc1 (stereo unspecified) | 0 | -4 | 133* | 111 | -9
CC(C)Oc1ccc(C(=O)OCC(=O)c2ccc[nH]2)cc1 | 65* | 45* | · | · | 89*
CSc1sc(C(=O)Nc2ccc(F)cc2F)c2c1C=CCC2 | · | -3 | 72* | 45 | ·
SMILES | esBAF inh | Wnt bcat act | HSF-1 act | HSF1 inhib | MITF TRPM1 HTS
C[C@H]1CN([C@@H](C)CO)C(=O)c2cc(C#Cc3ccncc3)cnc2O[C@H]1CN(C)S(=O)(=O)c1ccccc1F | -4 | · | · | · | ·
CC1=NN(C(=O)c2ccccc2)C(O)(c2ccc(Br)cc2)C1 (stereo unspecified) | · | 7 | 83* | 43 | ·
O=C(Nc1nc2c(s1)CCCC2)c1ccc(Br)s1 | 11 | · | 59* | 34 | -2
COCC(=O)Nc1nnc(-c2ccc(C(C)(C)C)cc2)s1 | -18 | 1 | 7 | 20 | 91*
COc1ccc(NC(=O)N(C)C[C@@H]2Oc3c(NC(=O)Nc4ccccc4)cccc3C(=O)N([C@@H](C)CO)C[C@@H]2C)cc1 | 0 | · | · | · | ·
Cc1ccc(-c2ccc([C@H]3[C@@H](CO)N4CCCCN(Cc5ccccn5)C[C@H]34)cc2)cc1 | 1 | · | · | · | ·
Nc1cccc2c1C(=O)N(C(=O)/C=C/c1ccc(F)cc1)C2=O | -2 | 8 | 61* | 44 | -46
C=CCc1cccc(CNc2nc3ccccc3n2C)c1O | 14 | -3 | 40 | 13 | -5
Cc1ccc(S(=O)(=O)Nc2cccc3c2O[C@@H](CN(C)Cc2ccccc2)[C@H](C)CN([C@H](C)CO)C3=O)cc1 | -3 | · | · | · | ·
CN(C)CCn1c(NC(=O)c2ccc(Cl)cc2)nc2ccccc21 | 56* | · | · | · | 27
CO[C@@H]1CN(C)C(=O)c2ccc(NC(=O)Nc3c(C)noc3C)cc2OC[C@@H](C)N(CCC(F)(F)F)C[C@H]1C | -4 | · | · | · | ·
CCn1nc(C(=O)NNC(=O)COc2ccccc2C)c2ccccc2c1=O | · | -2 | 57* | 22 | -3
CN(C)C(=O)C[C@H]1CC[C@H]2[C@H](COc3ccc(NC(=O)Nc4cccc(Cl)c4)cc3C(=O)N2C)O1 | -5 | · | · | · | ·
CN1C(=O)c2cc(NC(=O)c3ccc(F)cc3)ccc2OC[C@@H]2O[C@@H](CC(=O)N3CCOCC3)CC[C@H]21 | 6 | · | · | · | ·
CN(C)S(=O)(=O)c1ccc2nc(NC(=O)c3cccnc3)sc2c1 | · | 38* | 20 | 27 | 61
CCN(C(=O)c1cccc(S(=O)(=O)N2CCCCC2)c1)C1CCS(=O)(=O)C1 (stereo unspecified) | 7 | -4 | 57* | 28 | 2
O=C(O)c1ccc2c(c1)C(=O)N(c1ccc(C(=O)OCC(=O)c3ccccc3)cc1)C2=O | ? | 47* | 29 | 2 | ·
CC(=O)CSc1nnc(-c2ccc3c(c2)OCO3)o1 | -7 | 19 | 0 | 2 | ·
COc1ccccc1/C=N\Nc1ccccc1[N+](=O)[O-] | · | 29 | 40 | 34 | ·
CCCCN1C(=O)/C(=C/C=C2/CC(C)(C)CN2C)SC1=S | 93* | 14 | 15 | 12 | 64
Cc1ccccc1C(=O)NCCSc1ccccc1 | 55* | · | 54* | 29 | 96*
Cc1scc(C(=O)N/N=C/c2ccc(Cl)s2)c1C | · | 58* | -5 | 5 | 44
Cc1c(C(=O)Nc2cc(F)ccc2F)sc2nc3n(c(=O)c12)CCCCC3 | 71* | 18 | 13 | 13 | 74
Oc1ccccc1-c1nnc(-c2ccc(C(F)(F)F)cc2)o1 | ? | 11 | -71 | -63* | 50
OCC1COC(c2ccccc2)=N1 (stereo unspecified) | · | 0 | · | · | ·
N#Cc1ccc(-c2cccnc2)nc1SCC(=O)c1ccccc1 | 63* | 3 | 28 | 15 | ·
O=C(C[C@@H]1C=C[C@@H](NS(=O)(=O)c2cccc(F)c2)[C@@H](CO)O1)NCc1ccc2c(c1)OCO2 | 1 | · | · | · | ·
O=C(C[C@H]1C=C[C@H](NC(=O)c2cccc(F)c2)[C@H](CO)O1)Nc1nccs1 | 0 | · | · | · | ·
Cc1nc(N2CCN(C(=O)c3ccco3)CC2)nc2c1C(=O)CCC2 | 41* | 19 | 31 | 18 | 41
C[C@H](CO)N1C[C@H](C)[C@H](CN(C)S(=O)(=O)c2cn(C)cn2)Oc2ccc(NC(=O)Cc3cn(C)c4ccccc34)cc2CC1=O | 6 | · | · | · | ·
